An excerpt weighted towards active compounds, which were near 7.3% of everything screened.
ELG1 genotox: qHTS screen for small molecules that induce genotoxicity in human embryonic kidney (HEK293T) cells expressing luciferase-tagged ELG1; 1.3% of 330,000 active; HEK293T ELG1-luciferase reporter, luminescence, 16 h; Potency, µM (series often up to 46 µM), without a hit: top-dose activity change, positive = activation, usual class: activators; note: % of control where 0% means no effect; nearly all actives have a fitted effect of over 60% in size
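Genotoxicity was scored as increased ELG1-luciferase reporter signal, measured by ONE-Glo luminescence (30 min, room temperature). Compound or vehicle exposure of the HEK293T reporter cells lasted 16 hr at 37°C.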
Luc counter: Counterscreen for Luciferase (Kinase-Glo TM) Inhibition. Luciferin 4-monooxygenase (Photuris pensylvanica), Q27757. 0.28% of 200,000 active. AID 1379, 2008. Potency, µM (highest dose often 38.3 µM), without a hit: at the top dose activity change, negative = inhibition, actives largely listed as inhibitors. Kinase-Glo luciferase, ATP luminescence, 8 min; note: % is set by controls: 0 for no effect and ±100 for the full control effect; nearly all actives have a fitted effect of over 60% in size
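Compound is pinned into ATP-containing buffer (10 uM ATP, imidazole pH 7.2, 7 mM MgCl2). Kinase-Glo luciferase reagent is then added. Light output is recorded following an 8-min room-temperature incubation.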
SMN2 splice up: qHTS Assay for Enhancers of SMN2 Splice Variant Expression; 2.8% of 210,000 active; AID 1458, 2008; HEK293 SMN2-luciferase splicing reporter, luminescence, 30-36 h; Potency, µM (titrated, usually from 46.1 µM), for the others: at the top dose activity change, positive = activation, usual class: activators; note: % of control where 0% means no effect; nearly all actives have a fitted effect of over 55% in size
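qHTS luciferase splicing reporter: luminescence rises when SMN2 exon 7 is included in transfected HEK293 cells. Compound exposure lasted 30-36 h at 37C, with 4.5 mM final sodium butyrate as control, followed by a ONE-Glo read.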
Rab9 promoter act: qHTS Assay for Rab9 Promoter Activators; Huh7 Rab9 promoter-luciferase reporter, luminescence, 24 h; Potency, µM (highest dose often 9.22 µM), inactives show at the highest dose activation, negative = inhibition, most hits filed as activators; AID 485297, 2010; 2.8% of 320,000 active; note: % of control where 0% means no effect; nearly all actives have a fitted effect of over 60% in size
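Steps: seed 1500 Huh7 Rab9-luc cells per well, rest 2 h at 37 °C; add compound in DMSO; incubate 24 h; add luciferase reagent, 10 min ambient; read luminescence.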
FLuc modulator: qHTS profiling assay for firefly luciferase inhibitor/activator using purifed enzyme and Km concentrations of substrates (counterscreen for miR-21 project) | purified FLuc, Km substrates, luminescence inhibition | Potency, µM (highest dose often 57.5 µM), without a hit: at the top dose activity change, negative = inhibition, hits mostly inhibitors | 6.9% of 360,000 active;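 note: plate controls were vehicle for no effect and reference inhibitor for full effect; nearly all actives have a fitted effect of over 55% in size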
Target sequence (P08659 whole entry, looked up): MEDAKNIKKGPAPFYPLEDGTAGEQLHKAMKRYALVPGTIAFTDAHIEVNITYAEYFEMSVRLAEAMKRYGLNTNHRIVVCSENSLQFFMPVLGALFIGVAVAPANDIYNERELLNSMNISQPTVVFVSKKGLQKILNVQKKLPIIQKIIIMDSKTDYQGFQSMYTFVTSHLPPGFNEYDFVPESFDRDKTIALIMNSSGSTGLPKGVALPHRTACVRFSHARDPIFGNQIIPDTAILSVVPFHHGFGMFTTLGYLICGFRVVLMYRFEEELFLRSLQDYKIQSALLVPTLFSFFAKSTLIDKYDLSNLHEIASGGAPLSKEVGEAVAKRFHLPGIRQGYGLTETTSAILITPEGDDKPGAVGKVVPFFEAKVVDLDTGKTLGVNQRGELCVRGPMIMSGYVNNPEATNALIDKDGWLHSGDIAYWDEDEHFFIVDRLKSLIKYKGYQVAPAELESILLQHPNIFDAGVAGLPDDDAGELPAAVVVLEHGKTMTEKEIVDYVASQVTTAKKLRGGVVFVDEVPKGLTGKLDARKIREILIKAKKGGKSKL
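Purified P. pyralis luciferase, 10 nM final, with Km-level 10 uM D-luciferin and 10 uM ATP in 50 mM Tris acetate pH 7.5, 10 mM Mg acetate, 0.01% Tween-20, 0.05% BSA; 6-point qHTS titration about 60 µM downward; luminescence read.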
NPC1 prom act: qHTS Assay for NPC1 Promoter Activators. 2.4% of 320,000 active. Huh7 NPC1 promoter luciferase reporter, 24 h. AID 485313, 2010. Potency, µM (series often up to 9.22 µM), without a hit: at the top dose activation, most hits filed as activators; note: % of control where 0% means no effect; nearly all actives have a fitted effect of over 60% in size
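In 1536-well qHTS, Huh7 cells harboring an NPC1 promoter–luciferase construct received compound for 24 h; activation was quantified by luminescence following luciferase reagent addition.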
An asterisk follows results filed as active; ? = inconclusive; nt = not tested or not shown; [ ] = remark or other dose. Calls come from the whole dose curve; as a rule, active = well fitted curve in the direction sought with a large enough effect; inconclusive = small, poorly fitted or top-dose-only effect, or another doubt; inactive = no such curve, though single readings can be large; an effect the other way counts as inactive or inconclusive. Potency is the fitted concentration of half-maximal effect.

SMILES	ELG1 genotox	Luc counter	SMN2 splice up	Rab9 promoter act	FLuc modulator	NPC1 prom act
COc1ccc2oc(C(=O)C3CC3)c(N)c2c1	?	6%	?	?	13µM*	?
CCOc1ccccc1CNC(=O)c1sc2ncccc2c1-n1cccc1	nt	nt	nt	nt	-19%	nt
Cc1ccc(-n2nnnc2SCn2nnc3ccccc3c2=O)cc1	16µM*	-8%	5%	3.5µM*	13µM*	?
O=C(N/N=C/c1ccco1)Nc1ccccc1	?	nt	nt	4µM*	19µM*	3.2µM*
Cc1cc(C(=O)NCCC2=CCCCC2)ccc1[N+](=O)[O-]	?	-4%	nt	1.8µM*	12µM*	4.5µM*
Cc1cc(/C=C(\C#N)C(=O)N2CCOCC2)c(C)n1C1CCCC1	1.6µM*	nt	nt	0.32µM*	1.1µM*	0.5µM*
COc1ccccc1NC=C1C(=O)OC(C)(C)OC1=O	0%	7%	9%	9%	11µM*	-4%
Cc1ccc2nc(-c3sc4nc(C)cc(C)c4c3N)[nH]c2c1	?	0%	2.5µM*	?	0.34µM*	21%
COC(=O)Cc1nnc(NC(=O)c2ccccc2)s1	8%	nt	nt	4%	-16%	5%
Cc1cc(=O)n2[nH]c(-c3ccco3)nc2n1	3%	-14%	5%	1%	?	2%
O=C(Cc1ccccc1F)Nc1ccc2c(c1)CCC2	15µM*	nt	nt	3.2µM*	7.6µM*	2µM*
CCn1cc(C(=O)OCC(=O)Nc2cc(Cl)ccc2OC)c(=O)c2ccc(C)nc21	nt	nt	-3%	nt	3%	nt
CCSc1nnc(NC(=O)c2cccs2)s1	-15%	-10%	22%	?	19µM*	?
CC(C)(C)C1CCc2c(sc(NC(=O)c3cccs3)c2C(N)=O)C1 (configuration not stated)	?	-6%	-21%	4µM*	0.54µM*	?
COc1cccc(NC(=O)c2nnn(Cc3cccc(C(F)(F)F)c3)c2N)c1	nt	nt	6%	nt	3%	nt
CCc1ccc(NC(=O)N2CCCCCC2)cc1	21µM*	nt	nt	1.8µM*	13µM*	2.2µM*
O=C(c1cc(-c2cccc(Cl)c2)on1)N1CCN(c2ccccc2)CC1	5%	nt	4%	-2%	?	1%
O=c1c2[nH]c3ccccc3c2nc(SCc2cccc(F)c2)n1-c1ccccc1	nt	nt	nt	nt	1%	nt
CCc1ccccc1NC(=O)Cc1c(C(=O)O)[nH]c2ccc(Cl)cc12	nt	nt	23%	nt	?	nt
Cc1ccccc1NC(=O)Nc1ccccn1	13%	nt	nt	?	-11%	?
Cc1ccc(-c2n[nH]c(Cc3ccccc3)n2)cc1	?	nt	nt	2.5µM*	19µM*	2.8µM*
COc1ccc(OCc2cc(C(=O)N3CCCC(O)C3)no2)c2ccccc12 (configuration not stated)	?	nt	nt	?	12µM*	?
CC(C)C(=O)Nc1ccc(-c2nc3ncccc3o2)cc1	?	nt	nt	0.5µM*	4.3µM*	0.5µM*
CCOC(=O)c1cccc(COC(=O)c2cccc(-c3nnc(-c4ccccc4)o3)c2)c1	?	0%	3.5µM*	1.3µM*	11µM*	2µM*
Cc1ccc(C)c(NC(=O)C2CCCN(S(=O)(=O)c3cccc4nsnc34)C2)c1 (configuration not stated)	nt	nt	-13%	nt	5%	nt
SMILES	ELG1 genotox	Luc counter	SMN2 splice up	Rab9 promoter act	FLuc modulator	NPC1 prom act
Cc1ccc2sc(NC(=O)C3CC3)nc2c1C	?	nt	nt	?	17µM*	?
CC1=C(c2ccc(C)cc2)S(=O)(=O)N(Cc2ccc(C(=O)Nc3ccc(C)c(F)c3)cc2)C1=O	nt	nt	nt	nt	-6%	nt
O=[N+]([O-])c1ccc(/C=C/c2nc3ccc([N+](=O)[O-])cc3[nH]2)cc1	-5%	-3%	nt	6%	?	13%
Cn1nc(C(F)(F)F)cc1-c1ccc(S(N)(=O)=O)s1	15%	nt	nt	?	?	?
CCN(CC)c1ccc(NC(=O)CSC(=O)c2ccccc2)cc1	6%	nt	nt	nt	nt	nt
COC(=O)c1oc2ccc(Cl)cc2c1N	11%	-4%	?	21%	2%[2.3 µM]	16%
C[C@H](Br)C(=O)Nc1ccc(C(=O)O)c(O)c1	nt	-3%[7.66 µM]	-9%[9.22 µM]	nt	nt	nt
OCCCNc1ncnc2c1cnn2-c1ccc(Cl)cc1	?	nt	nt	0.28µM*	1.9µM*	0.2µM*
CCCOc1ccccc1/C=C(\C#N)C(=O)Nc1cccc(C)n1	5%	nt	nt	-1%	11µM*	-3%
CCCc1cc(=O)n2[nH]c(-c3ccc(Br)cc3)cc2n1	17%	1%	11µM*	3.5µM*	?	?
O=c1cc(N=Nc2ccc(O)cc2)[nH]c(=O)[nH]1	nt	-10%[7.66 µM]	-25%[9.22 µM]	nt	nt	nt
COc1ccc2nc(NC(=O)c3cccc(N4C(=O)CCC4=O)c3)sc2c1	4%	nt	nt	2%	0.85µM*	2%
COc1ccc(N2CC(NC(=O)C(c3ccccc3)c3ccccc3)CC2=O)cc1OC (configuration not stated)	nt	nt	nt	nt	-2%	nt
COc1ccc(OCc2n(CC(=O)OC3CC(C)CCC3C(C)C)c3ccccc3[n+]2C)cc1 (configuration not stated)	-6%	nt	nt	-9%	-1%	-4%
COc1cccc(CNc2nc3c(-c4cccc(C)c4)nnn3c3ccccc23)c1	nt	nt	2%	nt	-3%	nt
COc1ccc(NC(=O)Nc2ccc3nccnc3c2)cc1	13%	-1%	?	0.4µM*	4.3µM*	3.2µM*
Cc1cc(C)cc(-n2c(C)cc(C(=O)CSc3nnnn3C)c2C)c1	15%	0%	-17%	-3%	-4%	9%
CCc1ccc(S(=O)(=O)Nc2cccc(-c3ccc(N4CCCCC4)nn3)c2)s1	nt	nt	nt	nt	2.7µM*	nt
CCOC(=O)c1ccc(NC(=O)COCc2cc(-c3ccc4c(c3)OCO4)on2)cc1	nt	nt	nt	nt	5%	nt
